VLA-4 inh = inhibition in a human VLA-4 binding assay; P13612; VLA-4 expressing cells, ligand binding flow cytometry; inhibition, % (about 7 µM as worked out from the volumes in the protocol); 330,000 compounds, 0.2% hits; AID 2557; in the data active = inhibition above about 50%
Efflux pump mplx = blocks antifungal efflux pumps in multiplex yeast assay; inhibition, % at 10 µM; AID 485275; 330,000 compounds, 0.44% hits; S. cerevisiae Candida pump triplex, Nile Red efflux;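 active = plate passing quality check with inhibition over a set limit, or well fluorescence over plate mean plus 4 SD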;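 note: Nile Red retained in pooled yeast measured as flow cytometry median fluorescence; 0% = buffer negative control and 100% = Enniatin B positive control; higher means more Nile Red kept so more efflux inhibition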
A1 inh = inhibitors of the anti-apoptotic protein A1, read as caspase activation; 330,000 compounds, 0.066% hits; MEF A1-2A-BIM cells, Caspase-Glo 3/7 luminescence, 3 h; percent of clofoctol response, vehicle zero; caspase activation, % (no concentration beside the values);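 active = over half of replicate activation scores above 10%, or exactly half above 10 with the replicate mean above 10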
AHR act = human AHR activation; AHR-responsive luciferase reporter cells, luminescence; activation, % at 5 µM; 320,000 compounds, 2.5% hits; in the data active = activation above about 47%;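 note: 0% = vehicle wells and 100% = reference agonist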
ALR inh = blocks human ALR sulfhydryl oxidase activity; inhibition, % (no concentration beside the values); purified ALR, DTT oxidation, H2O2 HRP-luminol luminescence; P55789; 290,000 compounds, 3.8% hits;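 active = mean replicate inhibition above about 79%, with every replicate also reaching it, limit read from the data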
Target sequence (P55789 whole entry, looked up): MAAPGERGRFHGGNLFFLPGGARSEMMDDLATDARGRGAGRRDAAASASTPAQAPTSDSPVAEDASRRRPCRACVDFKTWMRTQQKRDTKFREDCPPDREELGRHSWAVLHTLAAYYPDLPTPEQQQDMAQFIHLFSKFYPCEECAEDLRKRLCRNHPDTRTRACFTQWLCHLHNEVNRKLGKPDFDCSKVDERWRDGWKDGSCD
SUMO Mot1 rescue = SUMOylation pathway inhibition by Mot1-301 growth rescue | AID 2716 | growth rescue, % at 18.8 µM | S. cerevisiae Mot1-301 growth rescue, ATP luminescence, 38.5C; percent above DMSO median, 100 means doubled | 320,000 compounds, 1% hits;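 active = every valid replicate shows activation above 250% relative to neutral control wells; inactive = the rest, any valid replicate at or below 250%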;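 note: OY570 slx delta 5 strain wells were the positive control but not used for scaling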
Cmpd fluor yeast = flagged as fluorescent in efflux inhibitor counter-screen; shares compounds with Efflux pump mplx; S. cerevisiae AD/pABC3, compound fluorescence, flow cytometry; fluorescence ratio to DMSO, % at 10 µM; 1,700 compounds, 4% hits; AID 588517;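 active = fluorescence ratio to DMSO above its plate's cutoff, the plate mean ratio plus 5 SD, cut at about 210% in these data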;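 note: unstained yeast with no Nile Red so the signal is compound autofluorescence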
Mdr1 pump inh = inhibitors of Candida albicans Mdr1 efflux pump; inhibition, % at 10 µM; 1,700 compounds, 1% hits; shares compounds with Efflux pump mplx; S. cerevisiae AD/CaMDR1, Nile Red efflux, flow cytometry; AID 588518; in the data active = inhibition above about 26%;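 note: 0% = DMSO vehicle and 100% = reference inhibitor; higher means more Nile Red retained so more efflux inhibition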
Cdr2 pump inh = Candida Cdr2 efflux pump inhibition; S. cerevisiae AD/CaCDR2, Nile Red retention, flow cytometry; 1,700 compounds, 4% hits; shares compounds with Efflux pump mplx; Nile Red retention ratio vs DMSO, % at 10 µM; in the data active = Nile Red retention ratio vs DMSO above about 190%;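 note: higher ratio means more blocking of Cdr2 efflux of the dye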
Cdr1 pump inh = blocks the Candida albicans Cdr1 efflux pump in yeast; shares compounds with Efflux pump mplx; S. cerevisiae AD/CaCDR1, Nile Red efflux, flow cytometry; inhibition, % at 10 µM; 1,700 compounds, 1% hits; AID 588522;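 active = inhibition above the screen-wide mean plus twice its standard deviation, cut at about 32% in these data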
* = called active by the depositor; ? = inconclusive; . = no result given. Shown are actives, neighbours in structure and some others; about 7.2% of the full set was active somewhere.

SMILES	VLA-4 inh	Efflux pump mplx	A1 inh	AHR act	ALR inh	SUMO Mot1 rescue	Cmpd fluor yeast	Mdr1 pump inh	Cdr2 pump inh	Cdr1 pump inh
CC(=O)Nc1ccc(C(=O)N/N=C/c2ccc(F)cc2)cc1	13.6	0.6*	0.0	6.7	-3.3	15.7	94.8	-0.3	102.9	0.0
O=C(COc1ccc(Cl)cc1)Nc1nnc(C2=COCCO2)o1	11.5	-0.1	-0.4	-2.4	2.1	-5.6	.	.	.	.
Cc1cc(C)n2c(Br)c(CSc3nc4ccccc4s3)nc2n1	-1.5	8.0*	-0.5	19.2	-0.4	4.8	116.8	0.1	116.5	0.1
O=[N+]([O-])c1ccc(Cl)c(CN2CCCCCC2)c1	-12.1	-0.1	-1.5	0.9	.	2.4	.	.	.	.
CCC(C)Sc1ccc(-c2nc3ccc(C)cn3c2NCc2ccccc2)cc1 (centres undefined)	6.2	0.0	.	2.8	.	.	.	.	.	.
COc1ccc(C(=O)Nc2sc3c(c2C#N)CCN(C(C)=O)C3)cc1	-8.6	0.8*	0.8	-5.7	-12.4	-20.0	98.9	-0.2	89.9	0.0
O=C(NCCC1=CCCCC1)C1CCC(CNc2nc(=S)[nH]c3ccccc23)CC1 (centres undefined)	6.3	1.1*	-0.5	1.9	-1.9	-15.7	114.8	-0.1	107.8	-0.1
CSc1nnc(-c2sc(-c3ccccc3)nc2C)n1C	3.9	-0.1	0.2	9.4	1.7	0.3	.	.	.	.
N#CCSc1nc2c(sc(=S)n2Cc2ccco2)c(=O)n1-c1ccc(F)cc1	11.9	5.9*	-0.8	1.0	-2.7	19.1	111.3	0.1	116.0	-0.2
COC(=O)C1CSC(C(=O)OC)N1C(=O)Nc1ccc(Cl)cc1 (centres undefined)	-1.5	-0.1	0.2	-5.8	.	22.0	.	.	.	.
Cc1cc(N2CCCC2)nc2ccc(NC(=S)NC(C)C)cc12	0.5	-0.1	-0.1	21.3	43.3	-2.4	.	.	.	.
NCc1oc(-c2ccccc2)cc1C(=O)O	-0.2	-0.2	-0.9	-2.5	3.9	28.3	.	.	.	.
COc1ccc(N2C(=O)CC(NNC(=O)c3ccco3)C2=O)cc1 (centres undefined)	14.8	2.1*	1.2	0.2	3.7	-4.7	104.6	0.0	110.1	-0.1
COc1ccc(S(=O)(=O)N2CCCCC2)cc1NC(=O)c1ccc(CS(C)(=O)=O)cc1	-9.2	1.1*	-0.9	5.0	.	300.4	113.2	0.5	112.3	0.1
CCN(CC)c1ccc(/C=C/C(=O)c2cccnc2)cc1	50.3*	69.1*	-0.3	1.8	-1.1	-9.4	114.8	11.8	101.5	-0.1
CCSc1nc2c(c(=O)[nH]1)C(c1ccncc1)C(C(=O)OC(C)C)=C(C)N2 (centres undefined)	33.2	0.4*	0.8	48.5*	7.1	0.7	92.1	-0.2	107.2	-0.1
Cc1ccc(S(=O)(=O)CCC(=O)Nc2nnc(-c3cccs3)o2)cc1	10.4	0.1	0.1	-0.8	-2.9	-12.4	.	.	.	.
O=c1[nH]c(C(F)(F)F)nc2c1nnn2Cc1ccccc1F	-9.2	0.2	0.0	5.0	-3.7	0.7	.	.	.	.
O=C(Nc1ccc2snnc2c1)N1CCCCC1	1.3	0.0	-0.2	7.1	?	-16.5	.	.	.	.
COc1ccc2cc(C(C)C(=O)Nc3cccc(S(=O)(=O)N(C)C)c3)ccc2c1 (centres undefined)	14.6	3.2*	0.6	2.3	-3.0	-23.2	100.0	-0.2	94.0	-0.1
COc1ccc(/C=C/C(=O)Nc2cccc(S(=O)(=O)N3CCCC3)c2)cc1OC	1.8	1.1*	-0.4	-3.9	-4.1	110.1	107.9	-0.3	87.9	-0.1
Cc1cc(C)c(S(=O)(=O)N2CCc3ccccc32)c(C)c1	-474.4	0.9*	1.3	5.2	-0.8	-18.3	207.2	0.4	108.1	0.4
Cc1cc(Br)ccc1SCC(=O)OCC(=O)Nc1ccccc1C#N	-12.7	0.1	-0.9	14.0	16.1	14.1	.	.	.	.
CC(=C\c1ccccc1)/C=C1/SC(=S)N(CCCC(=O)O)C1=O	-20.9	0.3	0.8	.	13.5	-18.0	.	.	.	.
COc1ccc(NC(=O)C2CCN(C(=O)c3cccs3)CC2)c(OC)c1	6.3	0.2	0.5	33.0	-2.6	-7.2	.	.	.	.
SMILES	VLA-4 inh	Efflux pump mplx	A1 inh	AHR act	ALR inh	SUMO Mot1 rescue	Cmpd fluor yeast	Mdr1 pump inh	Cdr2 pump inh	Cdr1 pump inh
C[C@H](N)C(=O)N1CCC(C(=O)N[C@@H](Cc2ccccc2)C(=O)Nc2ccc(F)cc2)CC1	20.9	0.3	0.4	1.1	-26.1	10.3	.	.	.	.
Cc1c(NC(=O)c2ncn[nH]2)cccc1-c1nc2ccccc2s1	-239.0	6.2*	-0.1	-2.2	8.9	16.6	101.4	-0.3	97.7	-0.1
COc1cc2c(cc1O)CCN(C(=O)c1ccco1)C2C (centres undefined)	-1.6	1.2*	-0.1	3.3	74.0	8.2	96.6	-0.1	110.3	0.0
COc1cccc(C(=O)O/N=C(\N)c2ccncc2)c1OC	-23.0	12.6*	0.0	1.9	-2.8	-0.2	97.6	-0.3	107.2	-0.1
Nc1nc(SCC(=O)c2cccs2)n[nH]1	9.3	0.0	-0.1	4.1	16.1	113.2	.	.	.	.
CC(C)CC(=O)Nc1nnc(CCc2ccccc2)s1	3.4	0.1	-0.3	10.6	-19.6	-3.5	.	.	.	.
COc1ccc(NC(=O)Nc2cccc3c2O[C@H](CN(C)C(=O)Nc2ccc(OC)cc2)[C@@H](C)CN([C@H](C)CO)C3=O)cc1	1.9	-0.2	-0.1	0.9	-10.9	13.1	101.1	-0.1	116.5	-0.1
CCC(C)NC(=O)c1ccc(CSc2nc3ccncc3n2Cc2ccc(F)cc2)cc1 (centres undefined)	-10.8	0.0	0.4	11.6	15.2	8.9	109.7	0.0	92.2	0.0
COC(=O)c1c(NC(=O)c2ccco2)sc2c1CCN(C(C)=O)C2	5.7	1.1*	0.5	5.9	4.9	-5.3	96.6	0.0	106.0	-0.1
O/N=C(\c1ccc(Cl)cc1)c1cc2ccccc2o1	8.3	-0.3	0.6	2.5	7.3	18.1	.	.	.	.
C[C@H](CO)N1C[C@H](C)[C@@H](CN(C)S(=O)(=O)c2ccccc2)Oc2c(NC(=O)Nc3ccccc3)cccc2C1=O	37.3	0.7	.	0.1	.	.	100.2	-0.1	105.7	-0.1
CCC1(C(=O)c2ccc(Cl)cc2)C2c3ccccc3OC(=O)C21C(=O)Nc1ccccc1 (centres undefined)	0.5	1.8*	3.9	1.5	3.4	80.9	83.7	-0.2	106.0	0.3

Screening data from PubChem.
